# Laboratory results from PubChem BioAssay (NCI).
# About 83,000 compounds went through this panel and 20% of them were active in at least one assay; those are over-represented in the sample as a whole.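 A percent growth of 40 corresponds to 60% growth inhibition; 0 means no net growth; -100 means all cells died. Active threshold: below 10.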 Unmarked numbers belong to inactive results. Activity calls are given as the source filed them.
# Assays:
# Experiment in all cases: NCI-60 one-dose screen, 48 h (100 = growth as untreated, 0 = no growth, -100 = all killed)
# Details in all cases: 10 µM unless noted
# [1] = test system: SK-MEL-2 melanoma
# [2] = test system: EKVX NSCLC
# [3] = test system: SN12C renal
# [4] = test system: UO-31 renal
# [5] = test system: TK-10 renal
# [6] = test system: ACHN renal
# [7] = test system: CAKI-1 renal
# [8] = test system: A498 renal
# [9] = test system: CCRF-CEM leukemia
# [10] = test system: MOLT-4 leukemia
SMILES,growth [1],growth [2],growth [3],growth [4],growth [5],growth [6],growth [7],growth [8],growth [9],growth [10]
COC(=O)c1nc(-c2ccc(C)cc2)oc1N1CCOCC1,106%,92.8%,93.1%,83.7%,81.6%,102%,90.3%,77.4%,85%,80.8%
C#CCOc1cccc(-c2ncnc3cc(NC(=O)CCl)ccc23)c1,-4.29% (active),11%,-65.8% (active),-93.7% (active),11.8%,-99.6% (active),-94.4% (active),59.4%,-15.6% (active),-6.64% (active)
O=C(Nc1ncc(Cc2ccccc2Cl)s1)c1ccc2c(c1)OCCO2,39.8%,33.8%,30.2%,51.9%,46.2%,37.3%,20%,-0.0402% (active),6.45% (active),7.02% (active)
CN(C)c1ccc(/C=C/C2=[N+](C)c3ccccc3C2(C)C)cc1,16.4%,22.6%,-9.66% (active),19.4%,30.4%,14%,29.3%,66.6%,11.9%,-6.54% (active)
C=CC(=O)Nc1ccc2ncnc(Nc3cccc(NS(=O)(=O)CCC)c3Cl)c2c1,51.9%,51.8%,22.9%,19.2%,11.3%,29.3%,22.6%,-14.3% (active),50.2%,67.3%
NC(=O)[C@@H]1Cc2ccccc2CN1C(=O)c1ccc2c(c1)Cc1ccccc1-2,92.8%,83.1%,92.4%,61.3%,93.4%,90.5%,80.9%,89.2%,81.9%,71.1%
Cc1ccc(Nc2oc(-c3ccccc3)nc2[P+](c2ccccc2)(c2ccccc2)c2ccccc2)cc1,-69.1% (active),-31.3% (active),7.56% (active),-72.8% (active),-32.2% (active),2.5% (active),-29.8% (active),-52.2% (active),6.27% (active),-2.23% (active)
O=C(CN1C(=O)c2ccccc2S1(=O)=O)Nc1nc(-c2cc3ccccc3oc2=O)cs1,107%,102%,97.2%,91%,137%,103%,100%,98%,104%,110%
C#Cc1cccc(Nc2ncnc3ccc(-c4cnc(Cl)c(NS(C)(=O)=O)c4)cc23)c1,-73.6% (active),-46.3% (active),3.41% (active),-80.8% (active),-72.8% (active),13.4%,-31.9% (active),-76.8% (active),7.99% (active),-11.7% (active)
O=C(N/N=C/c1ccccc1Cl)c1ccccc1Nc1ccnc(C(F)(F)F)c1,-24% (active),11.7%,9.09% (active),1.62% (active),16.1%,1.95% (active),1.49% (active),-25% (active),11.2%,2.63% (active)
CCN1CCN(CCOc2ccc(CNc3ccc4nc(CCC5CCCCC5)[nH]c4c3)cc2)CC1,-3.49% (active),71.3%,67.8%,-24.9% (active),81.2%,40.9%,0.23% (active),43.9%,8.27% (active),20%
CN1CCN(Cc2ccc(NC(=O)c3cncc(C#Cc4cnc(N)c5ncccc45)c3)cc2Cl)CC1,56.5%,106%,92.5%,64.7%,104%,41.8%,73.5%,104%,-2.07% (active),83%
Cc1ccc(NC(=O)c2ccc(Nc3ncnc4c3cnn4-c3cccc(F)c3)cc2)cc1,104%,102%,96.2%,90.8%,105%,98.4%,90.7%,80.7%,95.5%,96.3%
COc1cccc(CNc2nnc(C)c(C)n2)c1O,106%,104%,96.7%,91.6%,108%,110%,100%,95.3%,101%,109%
CCOC(=O)/C(=C/c1ccc([N+](=O)[O-])cc1)C(=O)c1ccccc1,53.9%,103%,79.3%,-14.3% (active),20.7%,-7.93% (active),81.6%,83.5%,6.25% (active),4.35% (active)
CN1CCN(Cc2ccc(NC(=O)c3cc(C#Cc4cnc(N)c5ncccc45)n(C)n3)cc2C(F)(F)F)CC1,101%,105%,76.8%,64%,147%,47.2%,105%,83.2%,4.79% (active),80.9%
O=C(Nc1ncc(Cc2ccccc2)s1)c1ccc2c(c1)OCCO2,34.5%,32.6%,34.5%,46.6%,38.8%,27.3%,17.2%,2.75% (active),13.8%,6.38% (active)
Cc1c(CC(=O)Nc2ccccc2)nnn1-c1ccccc1,107%,104%,108%,88.2%,101%,109%,97.5%,108%,105%,99.7%
Cc1nn(C)c2ncnc(Nc3ccccc3Br)c12,100%,60.6%,98.8%,96.8%,97%,106%,102%,71.4%,93.3%,95.9%
O=C(/C=C/c1ccco1)c1ccc(Nc2ccnc3cc(Cl)ccc23)cc1,86.5%,85.2%,90.6%,94.8%,116%,96.5%,96%,33.6%,45.1%,10.8%
Cc1nc2ccccc2c(/C=C/c2ccc(Br)cc2)c1C(=O)/C=C/c1ccccc1,-4.28% (active),26.1%,10.8%,-74.2% (active),21.2%,6.36% (active),4.36% (active),18%,6.02% (active),7.65% (active)
COc1ccc(C2=C/C(=C\c3ccccc3O)C(=O)N2Cc2ccccc2)cc1,51.4%,82.1%,95.8%,68.4%,85.3%,93.4%,93.2%,98.3%,73.4%,66.8%
COc1ccc(NC(=O)CSc2oc(-c3ccccc3)nc2S(=O)(=O)c2ccc(Cl)cc2)c(OC)c1,66.4%,74.7%,75.8%,61.6%,67.1%,36.6%,86.1%,49.9%,89.1%,73%
COC(=O)c1ccc(-n2cc(CCCOS(=O)(=O)c3ccc(F)cc3)nn2)cc1,101%,101%,100%,88.2%,102%,101%,90.6%,84.4%,96.8%,95.7%
Cc1c2cnccc2c(C)c2c1c1cc(C(=O)O)ccc1n2C,-65.5% (active),16%,0.942% (active),-36.5% (active),-7.59% (active),-15% (active),-6.62% (active),-57.4% (active),5.53% (active),1.6% (active)
